From PubChem BioAssay AID686978 (National Center for Advancing Translational Sciences (NCATS), 2013)
“And” between values parts separate entries of the source, which are not always exact repeats. Equal values may be shown once. In all, about 420,000 compounds went through this assay and about 64,000 (15%) were called active. Not shown: some 27% with an inconclusive outcome. Calls come from the whole dose curve; as a rule, active = well fitted inhibition curve with a large enough effect; inconclusive = small, poorly fitted or top-dose-only effect; inactive = flat fitted curve, though single readings scatter. The list is a sample of the results. More than one record can exist for a structure, and the calls need not agree.

Assay: qHTS for Inhibitors of human tyrosyl-DNA phosphodiesterase 1 (TDP1): qHTS in cells in absence of CPT; note: nearly all actives have a fitted effect of over 55% in size
Details: DT40 Tdp1-/- hTDP1 cells, no CPT, ATP luminescence, 48 h; activity change, negative = growth inhibition: at 46.2 µM (top of the series)
Procedure, shortened: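 DT40 Tdp1-/-;hTDP1 cells, no CPT (DMSO vehicle only), 400 cells/well; compounds pin-transferred; ≥48 hr, 37 °C; CellTiter-Glo 30 min RT dark, luminescence read.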
% is set by controls: 0 for no effect and ±100 for the full control effect; potency is the fitted concentration of half-maximal effect.

| SMILES | activity change, negative = growth inhibition | Potency |
| --- | --- | --- |
| COc1ccccc1CNc1nc(Nc2ccccc2Cl)c2sccc2n1 | – | 7.31 µM (active) |
| Cc1nc(C)c(C(=O)N(c2ccc(C)c(C)c2)C(C(=O)NCc2ccco2)c2ccccc2)s1 (centres undefined) | -13% (inactive) | – |
| CCOC(=O)c1sc(NC(=O)/C=C/c2ccc(C(C)C)cc2)c(C(=O)OCC)c1C | -21.3% (inactive) | – |
| O=[N+]([O-])/C(N=Nc1ccccc1)=N\Nc1ccccc1 | 4.72% (inactive) | – |
| NS(=O)(=O)c1ccc(NC(=O)COC(=O)c2ccco2)cc1 | 21.8% (inactive) | – |
| Cc1ccc(N2CCN(C(=O)CCc3c(C)nc4c(c3C)c(=O)n(C)c(=O)n4C)CC2)c(C)c1 | -19.6% (inactive) | – |
| CC(=O)O[C@]1(C(C)=O)CC[C@H]2[C@@H]3C=C(C)C4=CC(=O)CC[C@]4(C)[C@H]3CC[C@@]21C | – | inactive and 23.1 µM (active) |
| CC1CCC(NC(=O)CN(C)S(=O)(=O)c2ccc3c(c2)c(=O)n(C)c(=O)n3C)CC1 (centres undefined) | 1.05% (inactive) | – |
| COc1ccccc1NS(=O)(=O)c1ccc(C)c(C(=O)NCC(c2ccco2)N(C)C)c1 (centres undefined) | 6.61% (inactive) | – |
| COc1ccc(CN2CC(C(=O)NC3CCCCC3)CC2=O)cc1 (centres undefined) | 14.2% (inactive) | – |
| Cc1cc(F)ccc1NS(=O)(=O)c1ccc(-n2cccn2)cc1 | – | 16.4 µM (active) |
| Cc1cccc(NS(=O)(=O)c2ccc(C)c(C(N)=O)c2)c1 | – | 9.2 µM (active) |
| CC1(C(=O)O)CCCN(C(=O)/C=C/c2ccccc2)C1 (centres undefined) | 4.02% (inactive) | – |
| CC(=O)N1CCN(Cc2cc(=O)oc3cc(C)ccc23)CC1 | 5.29% (inactive) | – |
| COC(=O)C1=C(NC(=O)C(C)(C)C)CCS1 | -2.33% (inactive) | – |
| CC(C)NC(=O)N1CC[C@@]2(CCCN(C(=O)c3cccc(F)c3)C2)C1 | -6.14% (inactive) | – |
| O=C(COC(=O)c1ccc(Cl)nc1)NCc1cccs1 | 2.89% (inactive) | – |
| C/C(=N\N1CCN(Cc2ccc(C)cc2)CC1)c1ccco1 | -25.2% (inactive) | – |
| CC[C@]12c3[nH]c4ccc(OC)cc4c3CCN1C(=O)C(CC(=O)NCc1ccco1)C[C@@H]2C(=O)N1CCN(C(=O)C2CC2)CC1 (some centres undefined) | -14.6% (inactive) | – |
| COc1ccc(-c2cc(C(=O)N(C)CC(=O)Nc3ccccc3Cl)c3ccccc3n2)cc1OC | – | 9.2 µM (active) |
| Cc1c(NC(=O)CCCOc2ccccc2)cccc1[N+](=O)[O-] | -19.6% (inactive) | – |
| CC(/C=C/C1(O)C(C)CC(=O)CC1(C)C)OC1OC(CO)C(O)C(O)C1O (centres undefined) | -23.3% (inactive) | – |

| SMILES | activity change, negative = growth inhibition | Potency |
| --- | --- | --- |
| Cc1nnc(SCC(N)=O)n1CC1CCCO1 (centres undefined) | – | inactive |
| COC(=O)[C@]1(C)N[C@H](CN(C)C(=O)c2ccc(C(C)(C)C)cc2)[C@@H]2C(=O)N(C)C(=O)[C@@H]21 | -8.27% (inactive) | – |
| COc1ccc(C(=O)NC(Cc2ccc(OC(=O)c3ccc(OC)cc3)cc2)C(=O)O)cc1 (centres undefined) | 2.2% (inactive) | – |
| COc1ccc2[nH]c3c(c2c1)CCN1C(=O)C(CC(=O)NCCc2ccccn2)C[C@H](C(=O)N2CCOCC2)[C@@]31C (some centres undefined) | -1.15% (inactive) | – |
| CCC(=O)NC(=S)Nc1ccc(NC(=O)c2ccco2)c(Cl)c1 | -4.57% (inactive) | – |
| Cc1ccc(CC(=O)N(C)CC(=O)N(CC(C)C)c2c(N)n(CC(C)C)c(=O)[nH]c2=O)cc1C | -14.8% (inactive) | – |
| O=C(CSc1nc2ccccc2c(=O)n1CCCO)NC1CC1 | 24.5% (inactive) | – |
| COc1ccc(NS(=O)(=O)c2ccc(N3CCN(CCO)CC3)c([N+](=O)[O-])c2)cc1 | – | 3.66 µM (active) |
| NS(=O)(=O)c1cccc(NC(=O)COC(=O)/C=C/c2ccco2)c1 | -3.67% (inactive) | – |
| CCc1ccccc1NC(=S)N(CCN1CCCCCC1)Cc1ccco1 | -1.1% (inactive) | – |
| COC(C)(C)[C@]12CC(O)(C(C)C)ON1[C@H]1CCCCC1N2O (some centres undefined) | -2.46% (inactive) | – |
| O=C(c1ccc(Oc2ccc(Cl)cc2)c([N+](=O)[O-])c1)N1CCCC1 | – | 14.6 µM (active) |
| Cc1cc(C)c(OCCN2CC(C)OC(C)C2)c(Br)c1 (centres undefined) | – | 16.4 µM (active) |
| C=CCN(N=Nc1cccc([N+](=O)[O-])c1)c1cccc([N+](=O)[O-])c1 | -17.5% (inactive) | – |
| N#CC1=C(N)Oc2c(sc3ccccc23)C1c1ccco1 (centres undefined) | – | 5.17 µM (active) |
| CCCCc1c(-c2ccc(Cl)cc2)ncn1CCc1ccccc1OC | – | 3.26 µM (active) |
| CCC(C)N1C(=O)S/C(=C/c2ccc(Sc3nc4ccccc4[nH]3)o2)C1=O (centres undefined) | – | 11.2 µM (active) |
| C=CCC[C@@H](Cc1ccc(F)cc1)C(=O)OC[C@@H](C)NC(=O)[C@H](CC=C)CC(=O)N(CCO)Cc1ccccc1 | – | 8.2 µM (active) |
| Cc1ccc(C(=O)NC2CCN(C(=O)Nc3ccccc3Cl)CC2)cc1 | -16.2% (inactive) | – |
| CC(C)c1cccc(C(C)C)c1Nc1cn[nH]c1 | – | 20.6 µM (active) |
| O=C(NNC(=O)c1csc(-c2cccnc2)n1)Nc1ccc(Cl)cc1 | -26.1% (inactive) | – |
| CCCc1ccc(C(O)c2ncc(-c3cccc(OC)c3)[nH]2)cc1 (centres undefined) | – | 20.6 µM (active) |

| SMILES | activity change, negative = growth inhibition | Potency |
| --- | --- | --- |
| O=C(O)c1ccccc1/C=N/Nc1ccc(S(=O)(=O)Nc2ccc(Cl)cc2)cc1[N+](=O)[O-] | 22.9% (inactive) | – |
| O=C(O)c1cccc(N=NN2CCCCCC2)c1 | -0.0872% (inactive) | – |
| Cc1ccnc(Nc2nc3ccccc3s2)n1 | -12.8% (inactive) | – |
| CCC1(C)N(O)C(C)(C)C(c2ccc(OC)cc2)=[N+]1[O-] (centres undefined) | -0.459% (inactive) | – |
| Cc1ccc(Cn2c(C)nc3c(c2=O)c2nc4ccccc4nc2n3Cc2ccco2)cc1 | – | 23.1 µM (active) |
| CCc1ccc(OCC(=O)OC(C)C(=O)NC2CC2)cc1 (centres undefined) | 13.9% (inactive) | – |
| CCOC(=O)c1cc2c(=O)n3ccccc3nc2n(CC(C)C)c1=NC(=O)c1c(-c2c(F)cccc2Cl)noc1C | – | 5.8 µM (active) |
| CCOc1ccccc1NC(=O)CCc1nnc2ccc(NCc3ccco3)nn12 | -19.2% (inactive) | – |
| O=C(NCc1ccccn1)Nc1ccc(F)cc1 | 3.3% (inactive) | – |
| C/C(=C\C(=O)c1cccnc1)Nc1ccc(C)c(C)c1 | -6.65% (inactive) | – |
| O=C1N/C(=C/c2cccs2)C(=O)N1Cc1ccc(F)cc1 | -12.1% (inactive) | – |
| CCOc1ccc(NC(=O)c2ccc(NC(=O)C3CCCO3)cc2)cc1 (centres undefined) | -1.68% (inactive) | – |
| COCc1cc(=O)[nH]c2cc(NC(=O)C(F)(F)F)c(C)cc12 | -2.68% (inactive) | – |
| CCCCCn1c(CCCNC(=O)c2ccccc2OC)nc2ccccc21 | – | 18.4 µM (active) |
| CC(Oc1ccc(Cl)cc1)C(=O)OCC(=O)Nc1ncc(Cl)cc1Cl (centres undefined) | -12.2% (inactive) | – |
| COc1ccc(C(=O)Nc2ccc(C(=O)NCC3CCCO3)cc2)c(OC)c1OC (centres undefined) | 1.23% (inactive) | – |
| Nc1cccc2c1C(=O)N(Cc1nnc(-c3ccccc3Br)o1)C2=O | -15.5% (inactive) | – |
| COc1ccc(-c2noc(CNC(=O)C(C)Oc3ccccc3)n2)cc1 (centres undefined) | -7.43% (inactive) | – |
| COc1ccc(OC)c2[nH]c(=O)c(CCNC(=O)C(C)(C)C)cc12 | -3.77% (inactive) | – |
| O=S(N1CCCCCC1)C12CC3CC(CC(C3)C1)C2 (centres undefined) | -28.1% (inactive) | – |
